PubChem BioAssay (Tox21)
Results filed as inconclusive are left out. Entries that show only a call come without a potency. Calls of active or inactive are those of the source. Unless noted, calls follow the shape of the dose curve; as a rule, active = well fitted curve in the direction sought with a large enough effect in the repeat runs; inconclusive = weak or mixed curves; inactive = no such curve, though single readings can be large; an effect the other way counts as inactive or inconclusive. Where a SMILES comes first, the peptide text is derived from it.

Assays:
[1] = qHTS assay to identify small molecule agonists of the sonic hedgehog signaling (Shh) pathway - cell viability counter screen (AID 1259366); also: nearly all actives have a fitted effect of over 50% in size
In short: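 NIH/3T3-derived Gli1-Luc reporter cells, 2,000 per well, received compound after 4 h and were treated about 23 h at 37C. Viability measured in the same wells by CellTiter-Fluor fluorescence after 1 h.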

[2] = qHTS assay to identify small molecule antagonists of the sonic hedgehog signaling (Shh) pathway - cell viability counter screen (AID 1259367); also: nearly all actives have a fitted effect of over 55% in size
In short: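 Fluorescence read-out (CellTiter-Fluor, 1 hr at 37C) taken after 23 hr compound treatment of 3T3 Gli1-Luc cells stimulated with conditioned medium. Cells were seeded at 2,000 per well and pre-incubated 4 hr.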

[3] = qHTS assay to identify small molecule agonists of the sonic hedgehog signaling (Shh) pathway (AID 1259368; calls by dose curve;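 also: NIH/3T3-derived 3T3Gli1-Luc cells carrying a stable Gli1-driven firefly luciferase reporter; series mostly up to about 92 µM; nearly all actives have a fitted effect of over 15% in size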)
In short: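 Quantitative high-throughput format using a Gli1-driven firefly luciferase reporter line derived from NIH/3T3 cells. After a 24 hr compound treatment at 37 C and 5% CO2, luminescence reported Gli1 response element activity.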

[4] = qHTS assay to identify small molecule antagonists of the sonic hedgehog signaling (Shh) pathway (AID 1259369; calls by dose curve; also: nearly all actives have a fitted effect of over 45% in size)
In short: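 Stable Gli1-Luc reporter NIH/3T3 clone; quantitative HTS in stimulated mode with conditioned medium. Luminescence measured after 24hr compound treatment at 37 C.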

[5] = molecular target: Estrogen receptor beta (Homo sapiens) (UniProt Q92731); assay: qHTS assay to identify small molecule agonists of the estrogen receptor beta (ER-beta) signaling pathway (AID 1259377; active = well fitted activation curve with a large enough effect in the signal ratio in the repeat runs, not every such curve was filed as active; the % refers to the signal ratio)
In short: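 ER-beta-UAS-bla HEK293T cells in medium with 2% charcoal-stripped FBS were exposed to compounds for 16 h at 37C. Beta-lactamase reporter activity was read as fluorescence after 2 h with LiveBLAzer B/G FRET substrate at room temperature.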

[6] = molecular target: Estrogen receptor beta (Homo sapiens) (UniProt Q92731); assay: qHTS assay to identify small molecule antagonists of the estrogen receptor beta (ER-beta) signaling pathway (AID 1259378; active = well fitted inhibition curve with a large enough effect in the signal ratio in the repeat runs, not every such curve was filed as active; the % refers to the signal ratio; also: potency is read from the fitted curve at half-maximal effect)
In short: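 ER-beta-UAS-bla HEK293T cells in 2% charcoal-stripped FBS medium treated with compound plus 1nM final 17-beta-estradiol for 16 hr at 37C. Beta-lactamase reporter read by FRET substrate fluorescence after 2 hours at room temperature.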

[7] = qHTS assay to identify small molecule agonists of the androgen receptor (AR) signaling pathway in the presence of an antagonist - cell viability counter screen (AID 1259379);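 also: MDA-kb2 human breast cancer cells carrying an MMTV luciferase reporter; series mostly up to about 92 µM; nearly all actives have a fitted effect of over 25% in size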
In short: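 Nilutamide-containing (3.0uM final) MDA-kb2 cultures, 3,000 cells/well, were treated with compounds across 15 concentrations. After 16 hr at 37C with no CO2, cell viability was determined by CellTiter-Fluor fluorescence in the luciferase assay wells.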

[8] = qHTS assay to identify small molecule agonists of the estrogen receptor beta (ER-beta) signaling pathway - cell viability counter screen (AID 1259380); also: nearly all actives have a fitted effect of over 30% in size
In short: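 Steps: plate ER-beta-UAS-bla HEK293T cells, rest 6 hr; add compounds in DMSO; incubate 16 hr at 37C, 5% CO2; add FRET substrate 2 hr; add CellTiter-Glo, wait 30 min at room temperature; read luminescence.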

[9] = qHTS assay to identify small molecule antagonists of the estrogen receptor beta (ER-beta) signaling pathway - cell viability counter screen (AID 1259382); also: series mostly up to about 92 µM; nearly all actives have a fitted effect of over 55% in size
In short: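 Viability is scored by CellTiter-Glo luminescence (30 min, room temperature) in ER-beta-UAS-bla HEK293T wells already read for reporter fluorescence. Compound exposure lasts 16 hr at 37C alongside 1nM 17-beta-estradiol in charcoal-stripped serum medium.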

[10] = molecular target: Estrogen receptor (Homo sapiens) (UniProt P03372); assay: qHTS assay to identify small molecule agonists of the estrogen receptor alpha (ER-alpha) signaling pathway in the presence of an antagonist (AID 1259383; calls by dose curve; also: top concentration of the series differs between compounds; nearly all actives have a fitted effect of over 15% in size)
In short: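 Readout was ERE-driven luciferase luminescence in VM7Luc4E2 cells, which express full-length ER-alpha endogenously. Compounds were tested at 15 concentrations for 22hr alongside 10.0nM ICI-182,780 (final concentration).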

[11] = qHTS assay to identify small molecule agonists or antagonists of the thyroid stimulating hormone receptor (TSHR) signaling pathway - wild type cell line counter screen (AID 1259384; calls by dose curve)
In short: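 Wild-type Hek293 cells, 800/well, 18 h at 37C, then compound with Ro20-1724 for 30 min RT. cAMP by HTRF (cAMP-d2/anti-cAMP cryptate), 1 h RT, fluorescence read. 15 concentrations, triplicates.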

[12] = molecular target: Thyrotropin receptor (Homo sapiens) (UniProt P16473); assay: qHTS assay to identify small molecule antagonists of the thyroid stimulating hormone receptor (TSHR) signaling pathway (AID 1259385; calls by dose curve; also: nearly all actives have a fitted effect of over 20% in size)
In short: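 TSHR-HEK293 cells (800/well) plated 18 h, then compounds with Ro20-1724 and TSH at 1.5 ng/mL final, 30 min at room temperature. cAMP quantified by HTRF (cAMP-d2/anti-cAMP-cryptate, 1 h); 15 concentrations in triplicate.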

[13] = qHTS assay to identify small molecule agonists of the estrogen receptor alpha (ER-alpha) signaling pathway in the presence of an antagonist - cell viability counter screen (AID 1259386);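 also: series mostly up to about 92 µM; cells exposed to compounds for 22 h at 37 °C before the viability read; nearly all actives have a fitted effect of over 30% in size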
In short: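 In this counter screen, compound effects on VM7Luc4E2 viability were tested in the presence of the antagonist ICI-182,780 at 10.0nM final. Compounds were dosed at 15 concentrations, exposure lasted 22hr, and the CellTiter-Fluor signal was read.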

[14] = molecular target: Progesterone receptor (Homo sapiens) (UniProt P06401); assay: qHTS assay to identify small molecule agonists of the progesterone receptor (PR) signaling pathway (AID 1346784; calls by dose curve; also: nearly all actives have a fitted effect of over 30% in size)
In short: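 PR-UAS-bla HEK 293T cells (beta-lactamase reporter under UAS) in 2% charcoal-stripped FBS, dosed with 23 nL compound after 6 hr, incubated 16hr at 37C. LiveBLAzer B/G FRET substrate added, fluorescence read after 2 hours.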

[15] = molecular target: Progesterone receptor (Homo sapiens) (UniProt P06401); assay: qHTS assay to identify small molecule antagonists of the progesterone receptor (PR) signaling pathway (AID 1346795; active = well fitted inhibition curve with a large enough effect in the signal ratio in the repeat runs, not every such curve was filed as active; the % refers to the signal ratio)
In short: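 PR-UAS-bla HEK293T cells with beta-lactamase reporter under UAS control, in 2% charcoal-stripped FBS, treated with compounds plus 1 nM promegestone (R5020, final) for 16 hr at 37C. Read-out: FRET beta-lactamase substrate fluorescence after 2 hr at room temperature.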

[16] = qHTS assay to identify small molecule antagonists of the progesterone receptor (PR) signaling pathway - cell viability counter screen (AID 1346798); also: series mostly up to about 92 µM; nearly all actives have a fitted effect of over 50% in size
In short: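 PR-UAS-bla HEK293T cells, 3,000/well in 2% charcoal-stripped FBS medium, dosed with compounds plus R5020 agonist and incubated 16 h at 37C. Viability then measured in the same wells by CellTiter-Glo luminescence after 30 min at RT.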

[17] = qHTS assay to identify small molecule antagonists of the TGF-beta/Smad signaling pathway - cell viability counter screen (AID 1346824); also: nearly all actives have a fitted effect of over 50% in size
In short: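 SBE-bla HEK 293T cells, incubated overnight, then compound plus 0.25 ng/mL TGF-beta1 (stock added) for 5 hr at 37 C. Viability was read in the same wells by CellTiter-Glo luminescence after 30 min at room temperature.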

[18] = qHTS assay to identify small molecule HDAC inhibitors - cell viability counter screen (AID 1259365); also: series mostly up to about 92 µM; nearly all actives have a fitted effect of over 50% in size
In short: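 Wild-type HCT-116 cells, 1,500/well, cultured overnight, then compound-treated 2 h at 37 C. Viability measured as ATP luminescence with CellTiter-Glo after 30 min at room temperature.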

[19] = qHTS assay to identify small molecule agonists of the progesterone receptor (PR) signaling pathway - cell viability counter screen (AID 1346799; calls by dose curve; also: nearly all actives have a fitted effect of over 45% in size)
In short: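 Counter screen in the PR-UAS-bla HEK293T wells (2% charcoal-stripped FBS, 16 h compound exposure at 37 C) after the bla read. CellTiter-Glo added, 30 min at room temperature, luminescence read as cell viability.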

[20] = molecular target: Androgen receptor (Homo sapiens) (UniProt P10275); assay: qHTS assay to identify small molecule agonists of the androgen receptor (AR) signaling pathway in the presence of an antagonist (AID 1259381; calls by dose curve; also: nearly all actives have a fitted effect of over 15% in size)
In short: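 Reporter-gene luminescence from MDA-kb2 cells exposed 16hr at 37C (0% CO2) to 15-point compound titrations with 3.0uM final nilutamide as AR antagonist.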

Sequence of Estrogen receptor beta (Homo sapiens) (Q92731 whole entry, looked up): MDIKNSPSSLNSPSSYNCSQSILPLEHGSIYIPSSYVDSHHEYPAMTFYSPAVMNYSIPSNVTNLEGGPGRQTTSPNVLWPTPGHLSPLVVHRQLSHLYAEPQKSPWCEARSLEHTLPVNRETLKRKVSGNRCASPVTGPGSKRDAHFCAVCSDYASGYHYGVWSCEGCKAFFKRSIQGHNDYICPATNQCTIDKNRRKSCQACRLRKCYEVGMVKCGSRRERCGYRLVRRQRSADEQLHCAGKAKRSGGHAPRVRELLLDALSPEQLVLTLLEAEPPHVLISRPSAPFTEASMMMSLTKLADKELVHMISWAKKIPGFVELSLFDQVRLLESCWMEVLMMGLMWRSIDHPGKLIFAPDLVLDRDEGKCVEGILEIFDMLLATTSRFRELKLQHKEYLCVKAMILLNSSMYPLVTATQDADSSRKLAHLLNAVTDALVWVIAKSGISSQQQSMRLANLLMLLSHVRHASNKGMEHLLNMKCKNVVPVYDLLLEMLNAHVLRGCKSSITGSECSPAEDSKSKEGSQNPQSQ
Sequence of Progesterone receptor (Homo sapiens) (P06401 whole entry, looked up): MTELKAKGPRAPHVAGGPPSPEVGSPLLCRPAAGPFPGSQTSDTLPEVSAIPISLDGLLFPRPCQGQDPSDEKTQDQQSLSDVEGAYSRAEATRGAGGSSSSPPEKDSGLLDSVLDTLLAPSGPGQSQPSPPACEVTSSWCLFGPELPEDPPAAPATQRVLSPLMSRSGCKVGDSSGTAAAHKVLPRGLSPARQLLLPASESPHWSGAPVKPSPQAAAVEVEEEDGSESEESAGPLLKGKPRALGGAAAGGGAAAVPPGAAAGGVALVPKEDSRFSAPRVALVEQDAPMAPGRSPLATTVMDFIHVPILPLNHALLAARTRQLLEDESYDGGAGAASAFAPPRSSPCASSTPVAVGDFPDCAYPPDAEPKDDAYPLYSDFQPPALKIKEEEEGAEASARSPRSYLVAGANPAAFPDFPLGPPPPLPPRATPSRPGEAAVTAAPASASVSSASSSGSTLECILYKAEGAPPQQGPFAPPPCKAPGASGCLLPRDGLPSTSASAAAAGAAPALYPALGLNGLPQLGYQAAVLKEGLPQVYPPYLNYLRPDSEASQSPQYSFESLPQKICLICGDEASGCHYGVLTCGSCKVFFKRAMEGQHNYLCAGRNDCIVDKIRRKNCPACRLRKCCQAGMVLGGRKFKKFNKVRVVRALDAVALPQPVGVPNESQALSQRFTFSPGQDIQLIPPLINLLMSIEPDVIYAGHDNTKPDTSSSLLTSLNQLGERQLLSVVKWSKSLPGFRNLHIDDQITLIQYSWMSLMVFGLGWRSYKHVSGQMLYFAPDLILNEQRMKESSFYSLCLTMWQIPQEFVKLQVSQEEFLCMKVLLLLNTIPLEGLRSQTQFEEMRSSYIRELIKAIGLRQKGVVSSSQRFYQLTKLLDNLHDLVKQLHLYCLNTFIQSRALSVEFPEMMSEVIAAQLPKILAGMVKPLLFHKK
Sequence of Androgen receptor (Homo sapiens) (P10275 whole entry, looked up): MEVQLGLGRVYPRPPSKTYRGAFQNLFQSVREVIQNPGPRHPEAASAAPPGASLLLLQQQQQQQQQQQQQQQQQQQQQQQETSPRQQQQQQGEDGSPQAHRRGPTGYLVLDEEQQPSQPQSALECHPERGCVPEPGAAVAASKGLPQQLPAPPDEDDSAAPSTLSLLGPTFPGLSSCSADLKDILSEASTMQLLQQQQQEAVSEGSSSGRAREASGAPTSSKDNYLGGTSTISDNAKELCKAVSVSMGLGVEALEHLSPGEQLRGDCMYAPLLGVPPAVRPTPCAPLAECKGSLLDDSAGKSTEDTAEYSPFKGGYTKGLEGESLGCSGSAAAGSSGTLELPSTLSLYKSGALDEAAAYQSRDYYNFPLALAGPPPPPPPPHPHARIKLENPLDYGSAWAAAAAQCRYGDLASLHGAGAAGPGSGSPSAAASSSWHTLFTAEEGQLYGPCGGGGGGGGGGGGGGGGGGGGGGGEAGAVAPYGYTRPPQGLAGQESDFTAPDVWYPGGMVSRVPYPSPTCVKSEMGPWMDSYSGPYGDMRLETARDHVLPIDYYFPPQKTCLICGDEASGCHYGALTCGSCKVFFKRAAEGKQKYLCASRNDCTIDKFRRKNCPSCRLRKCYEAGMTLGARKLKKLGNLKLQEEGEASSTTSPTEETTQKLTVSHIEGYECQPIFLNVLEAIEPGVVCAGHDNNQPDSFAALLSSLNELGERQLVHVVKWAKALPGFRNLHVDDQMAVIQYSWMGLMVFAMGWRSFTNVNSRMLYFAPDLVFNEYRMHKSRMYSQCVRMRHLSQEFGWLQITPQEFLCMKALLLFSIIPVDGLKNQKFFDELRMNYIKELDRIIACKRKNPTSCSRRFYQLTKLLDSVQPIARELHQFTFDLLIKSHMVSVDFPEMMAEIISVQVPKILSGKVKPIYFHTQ
Sequence of Thyrotropin receptor (Homo sapiens) (P16473 whole entry, looked up): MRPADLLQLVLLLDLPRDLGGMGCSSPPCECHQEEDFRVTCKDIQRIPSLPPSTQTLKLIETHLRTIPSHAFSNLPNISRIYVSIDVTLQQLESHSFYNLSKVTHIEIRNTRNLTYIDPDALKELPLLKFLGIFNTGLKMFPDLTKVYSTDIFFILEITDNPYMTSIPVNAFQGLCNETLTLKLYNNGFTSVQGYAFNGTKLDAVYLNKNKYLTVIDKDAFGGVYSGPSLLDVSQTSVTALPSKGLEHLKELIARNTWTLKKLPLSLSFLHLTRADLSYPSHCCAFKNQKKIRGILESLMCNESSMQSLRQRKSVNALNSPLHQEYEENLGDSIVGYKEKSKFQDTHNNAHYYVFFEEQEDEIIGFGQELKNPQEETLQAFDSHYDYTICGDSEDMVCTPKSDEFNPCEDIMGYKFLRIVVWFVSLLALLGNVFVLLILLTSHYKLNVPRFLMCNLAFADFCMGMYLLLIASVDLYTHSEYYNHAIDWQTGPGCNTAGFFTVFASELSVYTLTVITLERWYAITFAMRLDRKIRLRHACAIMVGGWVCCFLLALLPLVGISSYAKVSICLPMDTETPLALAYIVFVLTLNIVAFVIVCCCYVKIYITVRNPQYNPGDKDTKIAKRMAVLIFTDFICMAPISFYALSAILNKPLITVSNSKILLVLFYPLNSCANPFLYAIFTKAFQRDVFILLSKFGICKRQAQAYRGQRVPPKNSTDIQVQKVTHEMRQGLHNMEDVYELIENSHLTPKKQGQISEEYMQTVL
Sequence of Estrogen receptor (Homo sapiens) (P03372 whole entry, looked up): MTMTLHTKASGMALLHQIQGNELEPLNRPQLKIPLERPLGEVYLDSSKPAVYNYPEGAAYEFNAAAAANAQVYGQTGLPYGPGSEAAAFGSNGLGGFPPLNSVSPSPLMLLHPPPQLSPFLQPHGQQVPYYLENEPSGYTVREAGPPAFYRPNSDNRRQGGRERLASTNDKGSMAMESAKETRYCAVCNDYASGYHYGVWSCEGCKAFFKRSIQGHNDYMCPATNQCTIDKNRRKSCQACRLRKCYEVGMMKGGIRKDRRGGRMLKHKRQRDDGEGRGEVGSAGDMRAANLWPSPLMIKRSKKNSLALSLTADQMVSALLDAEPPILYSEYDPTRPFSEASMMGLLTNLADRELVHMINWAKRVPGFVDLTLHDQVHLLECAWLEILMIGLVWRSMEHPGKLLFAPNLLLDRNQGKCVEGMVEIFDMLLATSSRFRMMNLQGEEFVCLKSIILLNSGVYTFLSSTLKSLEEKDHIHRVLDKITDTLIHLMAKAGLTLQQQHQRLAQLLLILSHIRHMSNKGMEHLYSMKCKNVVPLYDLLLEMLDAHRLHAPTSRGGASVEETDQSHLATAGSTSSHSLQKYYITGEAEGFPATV

Compound	outcome [1]	outcome [2]	outcome [3]	Potency [4]	Potency [5]	Potency [6]	outcome [7]	outcome [8]	outcome [9]	Potency [10]	outcome [11]	outcome [12]	outcome [13]	Potency [14]	Potency [15]	outcome [16]	outcome [17]	outcome [18]	outcome [19]	outcome [20]
CCN1CCCC1CN (centres undefined)	inactive	inactive	inactive	inactive	inactive	inactive	inactive	inactive	inactive	inactive	inactive	inactive	inactive	inactive	inactive	inactive	inactive			
CCCC(=O)OC/C=C(\C)CCC=C(C)C		inactive	inactive	inactive	inactive	inactive	inactive	inactive	inactive		inactive	inactive	inactive	inactive	inactive	inactive	inactive	inactive		
Cc1ccccc1C(N)=O		inactive	inactive	inactive	inactive	inactive	inactive	inactive	inactive	inactive	inactive	inactive	inactive	inactive	inactive	inactive	inactive	inactive	inactive	
CCC(C)OC(C)CC (centres undefined)		inactive	inactive		inactive	28.3 µM (active)	inactive		inactive		inactive	inactive		inactive		inactive	inactive	inactive		inactive
CC(S)C(C)S (centres undefined)	inactive	inactive	inactive	inactive	inactive	inactive	inactive	inactive	inactive	inactive	inactive	inactive	inactive	inactive	inactive				inactive	inactive
C/C(=C1\CCOC(=O)S1)N(C=O)Cc1cnc(C)nc1N		inactive	inactive	inactive	inactive	inactive	inactive	inactive	inactive	inactive	inactive	inactive		inactive	inactive	inactive	inactive	inactive		
C=CCOC(=O)CCCCCC	inactive	inactive	inactive	inactive	inactive	inactive	inactive	inactive	inactive			inactive	inactive	inactive	inactive	inactive	inactive			inactive
CO[C@@]1(NC(=O)Cc2cccs2)C(=O)N2C(C(=O)O)=C(COC(N)=O)CS[C@@H]21		inactive	inactive	inactive			inactive	inactive	inactive	inactive	inactive	inactive	inactive	inactive	inactive	inactive	inactive	inactive		
C=CCN1C[C@H](C(=O)N(CCCN(C)C)C(=O)NCC)C[C@@H]2c3cccc4[nH]cc(c34)C[C@H]21		inactive	inactive	inactive	inactive			inactive	inactive		inactive			inactive	inactive		inactive	inactive		
Cc1c(NC(=O)c2cccnc2)c(=O)n(-c2ccccc2)n1C		inactive	inactive	inactive			inactive	inactive	inactive		inactive	inactive	inactive	inactive	inactive	inactive	inactive	inactive	inactive	
CC1(C)Oc2ccc(C#N)cc2[C@@H](N2CCCC2=O)[C@@H]1O		inactive	inactive	inactive	inactive	inactive	inactive	inactive	inactive	inactive		inactive	inactive	inactive	inactive	inactive	inactive	inactive	inactive	
CN(C)CC/C=C1/c2ccccc2COc2ccc(CC(=O)O)cc21			inactive		inactive		inactive	inactive	inactive		inactive	inactive	inactive	inactive	inactive	inactive	inactive	inactive	inactive	
O=C1OCCO1		inactive	inactive				inactive	inactive		inactive	inactive	inactive	inactive	inactive	inactive	inactive	inactive	inactive	inactive	
C=CC(=O)CCCCC		inactive	inactive	inactive			inactive	inactive	inactive		inactive	inactive	inactive	inactive	inactive	inactive	inactive	inactive	inactive	
Nc1nnnn1-c1ccccc1		inactive	inactive	inactive		inactive	inactive	inactive	inactive	inactive	inactive	inactive	inactive	inactive	inactive	inactive	inactive	inactive		
c1ccc2cnccc2c1		inactive	inactive	inactive			inactive	inactive	inactive	inactive			inactive	inactive			inactive		inactive	
C/C(CC(C)C)=N\O	inactive	inactive	inactive	inactive	inactive		inactive	inactive			inactive	inactive	inactive	inactive	inactive	inactive	inactive		inactive	
CC(=O)N[C@@H](CO)C(=O)N[C@@H](CC(=O)O)C(=O)N[C@@H](CCCCN)C(=O)N1CCC[C@H]1C(=O)O (Ac-SDKP-OH)	inactive	inactive	inactive	inactive			inactive		inactive				inactive	inactive	inactive	inactive	inactive		inactive	inactive
